Data as given in the supplement of paper PMC10338343.
± gives the standard deviation.

tested on: MILI (PIWIL2) piRISC loaded with L1MC piRNA (26 nt); assay: pre-steady-state target cleavage rate (min^-1); guide: L1MC piRNA 5'p-UAACUAAAUACUAUGCAAGCUGUAGG; MIWI and MILI are mouse PIWI proteins and EfPiwi is from a freshwater sponge; tags in brackets are library labels; higher = faster piRNA-guided slicing of the target; conditions: auxiliary factor: none (no GTSF1)
Procedure, shortened: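 Active affinity-purified piRISC (1 nM) loaded with one synthetic guide was mixed with a transcribed, DNA-blocked target RNA library (0.1 nM), with or without 500 nM GTSF1 partner protein, in HEPES–potassium acetate buffer at 33 °C for 0–8 or 0–960 min. Uncleaved targets were sequenced, normalised to depth and to weakly complementary targets, and pooled across three trials, with k3 capped at 0.0001 min^-1. The pre-steady-state cleavage rate was determined with a burst-and-steady-state fit.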

Question: For UCCUGGAUGUCCUUGCAAAGUAAUUAGUUA, which “pre-steady-state target cleavage rate” value is on record?
Answer: Its value is 0.00522 ± 0.0014.

Question: How did the “pre-steady-state target cleavage rate” value turn out when UCCUGGAUGUCGAUGCAUAGUACUUUAGUUA was run?
Answer: Its value is 0.00479 ± 0.0029.

Question: Which “pre-steady-state target cleavage rate” value does the source give for UCCUGGAUGUCGAAGCAUAGUAUUUUGUUA here?
Answer: Its value is 0.00241 ± 0.0023.

Question: How did the “pre-steady-state target cleavage rate” value turn out when UCCUGGUACACCUUGCAUUGUAUUUAGUUA was run?
Answer: The value was 0.00903 ± 0.0041.

Question: Which “pre-steady-state target cleavage rate” value does the source give for UCCUGGAUCAGCUUGCAAAGUAUAUAGUUA here?
Answer: Its value is 0.00771 ± 0.0027.

Question: With UCCUGGAACACGCUUGCAUAGUAUUUAGUUA as the sequence, how does the “pre-steady-state target cleavage rate” value read?
Answer: The value was 0.0151 ± 0.0044.

Question: How did the “pre-steady-state target cleavage rate” value turn out when UCCUGGUACAGACUUGCAUAGUAUUUAGUUA was run?
Answer: The value was 0.00755 ± 0.0044.

Question: For UCCUGGUACAGGAAGCAUAGUAUUUAGUAA, which “pre-steady-state target cleavage rate” value is on record?
Answer: Its value is 0.00332 ± 0.0019.

Question: UCCUGGAUCCAGCUUGCAUAGUAUUUAGUUA was tested. Which “pre-steady-state target cleavage rate” value did it give?
Answer: Its value is 0.00437 ± 0.003.

Question: How did the “pre-steady-state target cleavage rate” value turn out when UCCUGGAACAGCUUGCUUAGUAUUUACUUA was run?
Answer: The value was 0.00316 ± 0.0028.

Question: For UCCUGGAUCAGCUUGCUUUGUAUUUAGUUA, which “pre-steady-state target cleavage rate” value is on record?
Answer: The value was 0.0038 ± 0.0028.

Question: Which “pre-steady-state target cleavage rate” value does the source give for UCCUGGAUGAGCAUGCUUAGUAUUUAGUUA here?
Answer: Its value is 0.0087 ± 0.0027.

Question: With UCCUGGAUGUGCUUGGAUAGUAAUUAGUUA as the sequence, how does the “pre-steady-state target cleavage rate” value read?
Answer: The value was 0.00472 ± 0.0026.

Question: Which “pre-steady-state target cleavage rate” value does the source give for UCCUCGUACAGCUUGCAUAGUUUUUAGUUA here?
Answer: The value was 0.00493 ± 0.0018.

Question: For UCCUGGAACAGCUUGGUAAGUAUUUAGUAA, which “pre-steady-state target cleavage rate” value is on record?
Answer: The value was 0.00425 ± 0.0016.

Question: For UCCUGGAUGUGCUACCAUAGUAUUUAGUUA, which “pre-steady-state target cleavage rate” value is on record?
Answer: Its value is 0.0039 ± 0.0022.

Question: UCCUGGAUGUCGAUGCAUAGUAUUAUAGUUA was tested. Which “pre-steady-state target cleavage rate” value did it give?
Answer: Its value is 0.00538 ± 0.0026.

Question: UCCUGGAUGAGCUUGGAUAGUUUUUAGUUA was tested. Which “pre-steady-state target cleavage rate” value did it give?
Answer: The value was 0.00424 ± 0.0026.

Question: For UCCUGGAUGAGCUUGAAUAGUAUUUAGUUA, which “pre-steady-state target cleavage rate” value is on record?
Answer: Its value is 0.00728 ± 0.0023.

Question: UCCUGGAUGUGCUAGCAUAGUAAUUAGUUA was tested. Which “pre-steady-state target cleavage rate” value did it give?
Answer: The value was 0.00598 ± 0.0021.

Question: How did the “pre-steady-state target cleavage rate” value turn out when UCCUGGAUGUCCUUGCAUAGUAGUUUAGUUA was run?
Answer: The value was 0.00805 ± 0.0029.

Question: Which “pre-steady-state target cleavage rate” value does the source give for UCCUGGAUGUCGUUGUAUAGUAUUUAGUUA here?
Answer: Its value is 0.0105 ± 0.0023.

Question: For UCCUGGAUGUCGUUGCAUAGUAUUUAGUGA, which “pre-steady-state target cleavage rate” value is on record?
Answer: Its value is 0.00426 ± 0.0027.

Question: UCCUGGAUCAGCUUGCAUAGAUAUUUAGUUA was tested. Which “pre-steady-state target cleavage rate” value did it give?
Answer: Its value is 0.00307 ± 0.0026.

Question: With UCCUGGAUCAGCUUGCAAAGUAUUUUGUUA as the sequence, how does the “pre-steady-state target cleavage rate” value read?
Answer: The value was 0.00456 ± 0.0025.

Question: For UCCUCCUACAGCUUGGAUUGUAUUUAGUUA, which “pre-steady-state target cleavage rate” value is on record?
Answer: Its value is 0.00457 ± 0.002.

Question: How did the “pre-steady-state target cleavage rate” value turn out when UCCUGCUACAGCUUGCAUAGUACUUUAGUUA was run?
Answer: Its value is 0.00825 ± 0.0022.

Question: UCCUGGAUGUCCUUGCUUUGUAUUUAGUUA was tested. Which “pre-steady-state target cleavage rate” value did it give?
Answer: The value was 0.00458 ± 0.0025.

Question: For UCCUGGAUGUGCUUGCAUUGUAUUAAGUUA, which “pre-steady-state target cleavage rate” value is on record?
Answer: Its value is 0.00354 ± 0.0033.

Question: With UCCUGGAUCAGCAAGCAUAGUAUUUAGUAA as the sequence, how does the “pre-steady-state target cleavage rate” value read?
Answer: The value was 0.00292 ± 0.0028.

Question: UCCUGGAUGAGCUUGCUAUGUAUUUAGUUA was tested. Which “pre-steady-state target cleavage rate” value did it give?
Answer: The value was 0.00524 ± 0.0027.

Question: Which “pre-steady-state target cleavage rate” value does the source give for UCCUGGAUGUGCUUGCACAGUAUUUAGUUA here?
Answer: Its value is 0.00631 ± 0.0022.

Question: For UCCUGGAUCAGCUUGCAUAGUUUUUAGUUA, which “pre-steady-state target cleavage rate” value is on record?
Answer: Its value is 0.00873 ± 0.0021.

Question: With UCCUGGAACAAGCUUGCAUAGUAUUUAGUUA as the sequence, how does the “pre-steady-state target cleavage rate” value read?
Answer: The value was 0.0116 ± 0.003.

Question: With UCCUGGAUGUCGUUGCAUAGUAUUUAGUCUA as the sequence, how does the “pre-steady-state target cleavage rate” value read?
Answer: Its value is 0.00433 ± 0.0036.

Question: How did the “pre-steady-state target cleavage rate” value turn out when UCCUGGAUGUCGUUGCGUAGUAUUUAGUUA was run?
Answer: The value was 0.00779 ± 0.0026.

Question: Which “pre-steady-state target cleavage rate” value does the source give for UCCUGGAUGUCCUUGCAUAUUAUUUAGUUA here?
Answer: Its value is 0.0028 ± 0.0027.

Question: UCCUGGAUGUCGAAGCAUAGUAAUUUAGUUA was tested. Which “pre-steady-state target cleavage rate” value did it give?
Answer: The value was 0.0059 ± 0.0018.

Question: How did the “pre-steady-state target cleavage rate” value turn out when UCCUGGUACAGCUUGGUAAGUAUUUAGUUA was run?
Answer: The value was 0.00809 ± 0.0033.

Question: With UCCUGGAUGUGGUUGCAUAGUAUUUUGUUA as the sequence, how does the “pre-steady-state target cleavage rate” value read?
Answer: Its value is 0.0039 ± 0.0037.
